Screening data deposited in PubChem BioAssay by The Scripps Research Institute Molecular Screening Center.
Rows were chosen to be rich in hits. Some 1.2% of all compounds tested hit in one or more screens of this group.
GALR2 ag – GALR2 receptor agonists, primary screen, cell-based | 140,000 tested, 0.48% active | GALR2-expressing cells, agonist activation read-out | activation, % (test concentration not listed) | AID 803, 2007; in the data active = activation above about 5%, passing the limit was not always enough;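 also: 0% = vehicle buffer wells and 100% = reference agonist at full effect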
S1P2 ag – S1P2 receptor agonists, primary screen, cell-based; Sphingosine 1-phosphate receptor 2 (Homo sapiens), O95136; 97,000 tested, 0.46% active; activation, % at 4.5 µM; S1P2-expressing cell line, agonist reporter read-out; in the data active = activation above about 16%;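 also: 0% = vehicle low control and 100% = maximal reference agonist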
Target sequence (O95136 whole entry, looked up): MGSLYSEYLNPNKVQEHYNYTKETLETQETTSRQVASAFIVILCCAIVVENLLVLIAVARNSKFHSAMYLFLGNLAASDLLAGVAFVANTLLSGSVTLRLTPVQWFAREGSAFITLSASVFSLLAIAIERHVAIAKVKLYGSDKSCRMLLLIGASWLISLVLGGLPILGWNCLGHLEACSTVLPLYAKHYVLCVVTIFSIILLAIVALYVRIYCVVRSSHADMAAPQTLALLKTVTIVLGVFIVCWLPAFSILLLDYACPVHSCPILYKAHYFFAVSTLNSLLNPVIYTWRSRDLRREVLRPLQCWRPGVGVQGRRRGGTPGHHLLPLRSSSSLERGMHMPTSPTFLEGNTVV
GALR2 antag – GALR2 antagonists in receptor-expressing cells, primary screen; antagonist mode; inhibition, % at 4 µM; 140,000 tested, 0.39% active; in the data active = inhibition above about 27%;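 also: cells stimulated with galanin 1-16 at roughly its EC80; 0% = agonist challenge control and 100% = basal control without agonist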
S1P2 blocker – human S1P2 receptor antagonists, primary screen, cell-based; AID 736, 2007; Sphingosine 1-phosphate receptor 2 (Homo sapiens), O95136; inhibition, % at 5 µM; cell-based S1P2 antagonist assay, inhibition at 5 uM; 97,000 tested, 0.21% active; in the data active = inhibition above about 45%;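 also: CRE beta-lactamase reporter cells expressing human S1P2 stimulated with S1P; 0% = agonist at EC80 alone and 100% = agonist plus reference antagonist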
The depositor's hits bear a star; i = inactive; / = no result given.

SMILES	GALR2 ag	S1P2 ag	GALR2 antag	S1P2 blocker
Cc1cccc(N2CCN(c3cc(C)nc4nnnn34)CC2C)c1 (configuration not stated)	5.4*	/	7	/
COCCNC(=O)CN1CCN(C(c2ccccc2)c2ccccc2)CC1	-3	55*	5	9
COc1cc2c(cc1OC)C(C)N(C(=O)CCN1C(=O)C3C4C=CC(C4)C3C1=O)CC2 (configuration not stated)	-3	/	9	/
COCCCNC(=O)c1cc2c(=O)n3cccc(C)c3nc2n(C(C)C)c1=N	6	5	-6	-3
Cc1ccccc1NCCNc1ccccc1C	-2	-1	-10	-24
CC(Cc1ccccc1)C(=O)NCc1ccncc1 (configuration not stated)	0	/	-1	/
Cc1sc2ncnc(OCC(=O)NCc3cccs3)c2c1C	1	-4	-7	13
O=c1c2cnn(-c3ccc(F)cc3)c2ncn1Cc1ccccn1	-2	-13	13	-3
COc1cc2c(cc1OC)-c1cc(NC3CCCCCC3)nc(=O)n1CC2	-1	42*	-11	-44
O=C(C1=C(O)C(=O)N(Cc2ccco2)C1c1cccs1)c1cccs1 (configuration not stated)	1	/	-5	/
CCNC(=O)O/N=C(\C)c1sc(-c2ccc(Cl)cc2)nc1C	-1	-4	14	5
COc1ccc(NS(=O)(=O)c2ccc(O)c(NC(=O)c3cc4c(C)nn(-c5ccc(F)cc5)c4s3)c2)cc1	1	/	-1	/
COc1ccccc1C(=O)N1CCCN(C(=O)c2ccccc2OC)CC1	0	37*	-9	4
CCC(=O)c1cc2c(C)cc(=O)oc2c(C)c1OC(C)=O	1	/	2	/
N#C/C(=C/c1ccc(-c2ccc(S(N)(=O)=O)cc2)o1)C(=O)Nc1ccccc1	0	/	-3	/
Cc1n[nH]c(C)c1N1C(=O)c2cccc3cc(Br)cc(c23)C1=O	-1	-5	-5	-10
COCCNC(=O)c1c(N)n(CCC2=CCCCC2)c2nc3ccccc3nc12	19*	26*	-14	-51
COc1ccc(C)cc1NC(=O)C(=O)NNC(=O)c1ccco1	-1	-2	-5	9
O=C(NCC1OCCc2ccccc21)c1ccc(NC(=O)c2cccc(Br)c2)cc1 (configuration not stated)	-2	/	4	/
COc1cc(OC)c(-c2nnc(-c3ccc(OC)c(OC)c3OC)o2)cc1OC	0	16*	-5	-12
CC(C)c1ccc(/C=N/Nc2cc(N3CCOCC3)nc(N3CCOCC3)n2)cc1	0	/	-5	/
CCOC(=O)Nc1ccc2c(c1)N(C(=O)CCN(C)C)c1ccccc1S2	-2	-8	30*	-5
CCOC(=O)C1=C(O)/C(=C/c2cn(CC(=O)NCC3CCCO3)c3ccccc23)SC1=Nc1ccc(C)cc1 (configuration not stated)	1	-5	34*	3
Cc1nc2c(-c3ccc(F)cc3)c(C)nn2c(C)c1CCC(=O)NCCN1CCOCC1	-1	-5	1	-11
CCOC(=O)C1C(=O)CC(C)(O)C(C(=O)OCC)C1c1ccccc1 (configuration not stated)	-2	-5	12	108*
SMILES	GALR2 ag	S1P2 ag	GALR2 antag	S1P2 blocker
COCCN(C(=O)CNC(=O)c1ccco1)C(C(=O)NC1CCCC1)c1cccs1 (configuration not stated)	-1	1	-11	-6
COc1ccc2c(CSc3nc4nc(C)cc(C)n4n3)cc(=O)oc2c1	1	17*	-24	-25
Cc1cc(NC(=O)COC(=O)c2oc3c(ccc4ccccc43)c2C)no1	5.1*	/	2	/
CC(C)c1ccc(/C=C(\c2nc3ccccc3[nH]2)S(=O)(=O)c2ccccc2)cc1	-2	/	0	/
CCOC(=O)c1c(C)[nH]c(C(=O)OC/C(O)=C(\C#N)c2nc3ccccc3[nH]2)c1C	-1	16*	-15	10
CCCCn1cnc2c([nH]c3ccccc32)c1=O	0	-4	1	9
O=[N+]([O-])c1cccc(-c2nc(-c3ccncc3)no2)c1	-1	36*	0	4
COc1ccc(CC(=O)Nc2cccc(-c3nnc(-c4ccc(C)cc4)o3)c2)cc1OC	-2	/	26	/
COc1ccc(N=c2oc3cc(O)ccc3cc2C(=O)NCC2CCCO2)cc1 (configuration not stated)	16*	18*	-26	-43
CCS(=O)(=O)N1CCC(C(=O)NCCN2CCN(Cc3ccccc3)CC2)CC1	6.2*	-8	-1	-2
CCOC(=O)c1sc(C)c2c1NC1(CCCCC1)NC2=O	19*	17*	-2	-45
Oc1cccc2ccc(Nc3ccccn3)nc12	-2	/	30*	/
O=C(Oc1ccccc1)N1CCN(c2ccc(F)cc2)CC1	-1	-4	3	4
Oc1c(C=Nc2cccnc2)sc2ccccc12	0	-2	10	7
CCc1cccc(CC)c1NC(=O)COn1nnc2ccc(C(F)(F)F)cc21	-2	/	4	/
COCCCn1c(=N)c(C(=O)NC2CCCCC2)cc2c(=O)n3ccccc3nc21	16*	32*	-26	-56
N#Cc1c(N)n(C2CCCCC2)c2nc3ccccc3nc12	17*	22*	-10	-45
Cc1ccc(Nc2nc3ccccc3nc2-n2nc(C)cc2C)cc1	2	20*	-4	10
COc1ccc(/C=N/NC(=O)c2ccc(COc3ccccc3Cl)o2)c(OC)c1C	8.0*	/	0	/
Cc1c(C)c2ccc(OS(C)(=O)=O)c(C)c2oc1=O	-1	/	5	/
CC(=O)N(Cc1cc(=O)[nH]c2ccccc12)c1ccc(C)cc1	-1	-6	-1	i
COc1ccc(N2CC(C(=O)OCC(=O)NCc3ccccc3)CC2=O)cc1 (configuration not stated)	-2	-5	-1	12
CCOC(=O)c1[nH]c2c(c1C)C(=O)CC(c1ccc(F)cc1)C2 (configuration not stated)	0	/	12	/
CCn1c(/C=C/c2c(C)[nH]c3ccccc23)nc2ccccc2c1=O	7.3*	/	7	/
O=C(c1cc(NC(=O)C23CC4CC(CC(C4)C2)C3)cc(NC(=O)C23CC4CC(CC(C4)C2)C3)c1)N1CCCCC1	-2	-11	13	74*
SMILES	GALR2 ag	S1P2 ag	GALR2 antag	S1P2 blocker
N#CCCn1nc(-c2ccccc2)cc1Nc1ccccc1NC(=O)c1cccs1	-1	/	3	/
Cn1cc([N+](=O)[O-])c(C(=O)NCc2cc3cc(Cl)ccc3[nH]2)n1	-2	/	-2	/
O=C(Nc1c2ccccc2nc2ccccc12)C(Cl)(Cl)Cl	10	18*	-11	-24
N#C/C(=C\c1ccc(N2CCOCC2)o1)c1ccccc1	-4	-18	27	30
CCCCn1nc(NC(=O)c2cccs2)c2cc3cc(OC)ccc3nc21	6.8*	12	1	35
C=CCn1c(=O)c(C#N)cc2c(=O)n3ccccc3nc21	21*	60*	-31	-59
O=C1c2cc([N+](=O)[O-])cc3cc([N+](=O)[O-])cc(c23)C(=O)N1c1ccccn1	-1	/	20	/
Cn1cnnc1SCc1ccc(C(=O)O)cc1	-1	-5	1	-6
